Inconclusive results are not listed. Active and inactive are the calls of the source. Calls follow the shape of the dose curve; as a rule, active = well fitted curve in the direction sought with a large enough effect; inconclusive = small, poorly fitted or top-dose-only effect, or another doubt; inactive = no such curve, though single readings can be large; an effect the other way counts as inactive or inconclusive. Non-standard residues stand in square brackets, D forms with d. Residues, ends and D or L forms follow the SMILES beside them. *: point of attachment. Nva = CCC[C@H](N)C(=O)O; Cbz = O=C(OCc1ccccc1)*
Assays:
[1] = NS1 protein of Zika virus - qHTS assay to identify small molecule inhibitors in human HEK 293 cells (AID 1347053); also: nearly all actives have a fitted effect of over 55% in size
Method in brief: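 HEK 293; 20 h pre-culture, 37 C/5% CO2; cpd 1 h pre-infection; ZIKV MR766, MOI = 0.5, 24 h, 37 C; TR-FRET NS1 readout (two anti-NS1 Abs); norm. to no-virus vs infected.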

[2] = qHTS of pediatric cancer cell lines to identify multiple opportunities for drug repurposing: Primary screen for DAOY cells (AID 1347090); also: nearly all actives have a fitted effect of over 55% in size
Method in brief: (§1)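 Viability measured as metabolically active cells via CellTiter-Glo luminescence following 48 hours of compound exposure, 11-point dilutions in confirmatory testing. 500-1,000 cells/well plated 5 hours before dosing; controls were DMSO and 2.3 µM bortezomib.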

[3] = qHTS of pediatric cancer cell lines to identify multiple opportunities for drug repurposing: Primary screen for SJ-GBM2 cells (AID 1347091)
Method in brief: as §1

[4] = qHTS of pediatric cancer cell lines to identify multiple opportunities for drug repurposing: Primary screen for A673 cells (AID 1347092); also: nearly all actives have a fitted effect of over 45% in size
Method in brief: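 Cell viability of A673 measured by CellTiter-Glo ATP luminescence after 48 hours compound exposure. Dilution series spanned 0.78 nM to 46 µM (MIPE, 11-point) or 0.59 nM to 46 µM (NPC, 8-point); bortezomib 2.3 uM positive control.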

[5] = qHTS of pediatric cancer cell lines to identify multiple opportunities for drug repurposing: Primary screen for SK-N-MC cells (AID 1347093)
Method in brief: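 Metabolically active cells were quantified by ATP-dependent luminescence (CellTiter-Glo, 15 min at room temperature) following 48 h treatment. Cells had been plated at 500-1,000 per well and settled for 5 h beforehand.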

[6] = qHTS of pediatric cancer cell lines to identify multiple opportunities for drug repurposing: Primary screen for TC32 cells (AID 1347089); also: nearly all actives have a fitted effect of over 60% in size
Method in brief: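 Luminescent ATP read-out (CellTiter-Glo) of metabolically active TC32 cells after 48 h exposure. Concentration-response curves came from 11-point (MIPE, 0.78 nM–46 µM) or 8-point (NPC, 0.59 nM–46 µM) primary titrations; follow-up used 11 points.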

Measured: Potency
Potency is read from the fitted curve at half-maximal effect.

O=C(Nc1cc2cc[nH]c2cn1)c1ccccc1
inactive: [1]
active: [2] 14800 nM | [3] 14800 nM | [4] 7430 nM | [5] 11800 nM

CC1=C(C(=O)Nc2cc3cn[nH]c3cc2F)C(c2ccc(Cl)cc2F)N=C(c2ccnc(Cl)c2)N1 (configuration not stated)
active: [3] 5900 nM | [5] 11800 nM
inactive: [1] | [2]

CCCCCCCCCCCCc1ccc(S(=O)(=O)Nc2nncs2)cc1
inactive: [1] | [2] | [4]

CCOc1cc2ncc(C#N)c(Nc3ccc(OCc4ccccn4)c(Cl)c3)c2cc1NC(=O)C=CCN(C)C
inactive: [1]
active: [3] 1180 nM

CC(=O)SCC(Cc1ccccc1)C(=O)NCC(=O)OCc1ccccc1 (configuration not stated)
inactive: [1]
active: [2] 2350 nM | [3] 5900 nM | [4] 590 nM | [5] 187 nM

CC(C)[C@H](CO)Nc1nc(Nc2cccc(Cl)c2)c2ncn(C(C)C)c2n1
active: [1] 23500 nM | [2] 18700 nM | [3] 16600 nM | [4] 14800 nM | [5] 1320 nM

C[C@H]1O[C@H](O[C@H]2[C@H](O)[C@@H](O)[C@@H](O[C@H]3[C@H](O)[C@@H](O)C(O)O[C@H]3CO)O[C@H]2CO)[C@H](O)[C@@H](O)[C@H]1N[C@H]1C=C(CO)[C@@H](O)[C@H](O)[C@@H]1O (some centres not stated)
inactive: [1] | [2]
active: [3] 4690 nM | [4] 187 nM

CCc1cnn2c(NCc3ccc[n+]([O-])c3)cc(N3CCCC[C@@H]3CCO)nc12
active: [1] 148 nM | [2] 37.2 nM | [3] 23.5 nM | [4] 14.8 nM | [5] 29.6 nM

CCc1cc(C(C)=NOCc2ccc(C3CCCCC3)c(C(F)(F)F)c2)ccc1CN1CC(C(=O)O)C1
inactive: [1]
active: [2] 590 nM | [5] 37.2 nM

Nc1ccn(C[C@@H](CO)OCP(=O)(O)O)c(=O)n1
not listed: [6]
inactive: all other assays above

C[C@@H]1CC[C@@]2(OC1)OC1CC3C4CC=C5CC(O)CCC5(C)C4CCC3(C)C1[C@@H]2C (some centres not stated)
inactive: [1] | [2] | [3] | [5]

Cn1cc(-c2ccc3ncc(Cc4ccc5ncccc5c4)n3n2)cn1
inactive: [1] | [2] | [4]
active: [3] 9.3 nM

CCS(=O)(=O)Nc1ccc2[nH]c(O)c(C(=Nc3ccc(CN4CCCCC4)cc3)c3ccccc3)c2c1
active: [1] 18700 nM | [2] 7430 nM | [4] 590 nM

CC(C)n1cnc2c(NCCc3ccc(O)cc3)nc(-c3csc4ccccc34)nc21
active: [1] 26400 nM | [2] 11800 nM | [4] 1180 nM

COc1cc([C@@H]2c3cc4c(cc3[C@H](O)[C@H]3COC(=O)[C@@H]23)OCO4)cc(OC)c1OC
active: [1] 264 nM | [2] 118 nM | [3] 66.2 nM | [4] 93.5 nM

CC1(C)[C@H](O[C@H]2O[C@H](C(=O)O)[C@@H](O)[C@H](O)[C@H]2O[C@@H]2O[C@H](C(=O)O)[C@@H](O)[C@H](O)[C@H]2O)CC[C@@]2(C)[C@H]1CC[C@]1(C)[C@H]2C(=O)C=C2[C@H]3C[C@@](C)(C(=O)O)CC[C@]3(C)CC[C@]21C
not listed: [6]
inactive: all other assays above

COC(=O)[C@H](CCCN=C(N)N)NS(=O)(=O)c1ccc(C)cc1
not listed: [6]
inactive: all other assays above

CCOC(=O)N1CCN([N+]([O-])=NOc2ccc([N+](=O)[O-])cc2[N+](=O)[O-])CC1
active: [2] 18700 nM | [3] 8330 nM | [4] 9350 nM | [5] 8330 nM
inactive: [1]

CCC[C@H]1C[C@H](C(=O)N[C@@H]([C@@H]2O[C@@H](SC)[C@@H](O)[C@@H](O)[C@@H]2O)[C@H](C)Cl)N(C)C1
not listed: [6]
inactive: all other assays above

OCc1ccccc1O[C@@H]1O[C@H](CO)[C@H](O)[C@H](O)[C@H]1O
inactive: [1] | [2] | [3] | [4]

CC[C@]12C=CCN3CC[C@@]4(c5cc([C@@]6(C(=O)OC)C[C@H]7C[C@@H](C(C)(F)F)CN(Cc8c6[nH]c6ccccc86)C7)c(OC)cc5N(C)[C@H]4[C@@](O)(C(=O)OC)[C@H]1OC(C)=O)[C@@H]32
active: [1] 7430 nM | [2] 29.6 nM | [3] 1 nM | [4] 4.7 nM | [5] 3 nM

CCCCCCCCCCCC(CC1OC(=O)C1CCCCCC)OC(=O)C(CC(C)C)NC=O (configuration not stated)
inactive: [1] | [2] | [4]
active: [3] 9350 nM

Cc1ccc([N+](=O)[O-])cc1S(=O)(=O)N(C)N=Cc1cnc2ccc(Br)cn12
active: [1] 118 nM | [2] 235 nM | [3] 118 nM | [4] 7.4 nM

Cn1cc(C2=C(c3c4n(c5ccccc35)CCC(CN)C4)C(=O)NC2=O)c2ccccc21 (configuration not stated)
active: [1] 13200 nM | [3] 14800 nM

O=C1CSC(=O)N1C(CCc1ccncc1)COc1ccc(-c2cccc([N+](=O)[O-])c2)cc1 (configuration not stated)
inactive: [1]
active: [2] 7430 nM | [4] 7430 nM | [5] 10500 nM

CC(=O)N1CCN(c2ccc(OCc3nn(C)c(C)c3-c3cccc4c(CCCOc5cccc6ccccc56)c(C(=O)O)n(Cc5cccnc5)c34)cc2)CC1
inactive: [1]
active: [2] 118 nM | [3] 1050 nM | [4] 74.3 nM | [5] 23.5 nM

c1cncc(CN2CCC(n3ncc4c(N5CCOCC5)nc(-c5ccc6[nH]ccc6c5)nc43)CC2)c1
active: [1] 14800 nM | [2] 18700 nM | [3] 3320 nM | [4] 11800 nM | [5] 7430 nM

CCC(C=C[C@@H]1OC(=O)C=C[C@H]1C)=C[C@H](C)CC=CC(C)=C[C@@H](C)C(=O)[C@@H](C)[C@H](O)[C@@H](C)CC(C)=CC(=O)O
active: [1] 124 nM | [2] 78.2 nM | [4] 24.7 nM | [5] 24.7 nM

C#Cc1cccc(Nc2ncnc3cc(OCCOC)c(OCCO)cc23)c1
active: [2] 3720 nM | [3] 5260 nM | [4] 187 nM
inactive: [1]

Cc1ccc(O)c(C(CCN(C(C)C)C(C)C)c2ccccc2)c1 (configuration not stated)
inactive: [1] | [2] | [3] | [4]

CCN(C(=O)c1c(O)c2c(Cl)cccc2n(C)c1=O)c1ccccc1
inactive: [1] | [3]

Cc1ccc(-n2[nH]c(C)c(N=Nc3cccc(-c4cccc(C(=O)O)c4)c3O)c2=O)cc1C
inactive: [1]
active: [2] 18700 nM | [4] 13300 nM | [5] 14800 nM

C[C@@H]1C(=O)O[C@H]2CC34[C@H]5C[C@@H](C(C)(C)C)C36[C@H](OC(=O)[C@@H]6O)O[C@@]4(C(=O)O5)[C@]21O (some centres not stated)
not listed: [6]
inactive: all other assays above

Cc1nc(NC(=O)N2CCC[C@@H]2C(N)=O)sc1-c1ccnc(C(C)(C)C(F)(F)F)c1
inactive: [1]
active: [2] 7430 nM | [3] 5900 nM | [5] 59 nM

COc1cc2c(Nc3ccc(Cl)c(Cl)c3F)ncnc2cc1OCC1C[C@@H]2CN(C)C[C@H]2C1
inactive: [1]
active: [2] 935 nM | [3] 7430 nM | [4] 935 nM | [5] 2960 nM

C=CC1=C(C(=O)O)N2C(=O)[C@@H](NC(=O)C(=NO)c3csc(N)n3)[C@H]2SC1
not listed: [6]
inactive: all other assays above

CCCc1nc(C(C)(C)O)c(C(=O)O)n1Cc1ccc(-c2ccccc2-c2nn[nH]n2)cc1
inactive: [1] | [2] | [3] | [4]

COc1cc(O)c2c(c1)C1OC1C[C@H](O)[C@H](O)C(=O)C=CC[C@H](C)OC2=O (some centres not stated)
active: [1] 11800 nM | [2] 7430 nM | [3] 8330 nM | [4] 5900 nM | [5] 2350 nM

CCC[C@@H](C=O)NC(=O)[C@H](CC(C)C)NC(=O)[C@H](CC(C)C)NC(=O)OCc1ccccc1 (Cbz-Leu-Leu-[Nva]-aldehyde)
active: [1] 3320 nM | [2] 935 nM | [3] 296 nM | [4] 590 nM | [5] 105 nM

Cn1c(Nc2ccc(C(F)(F)F)cc2)nc2cc(Oc3ccnc(-c4ncc(C(F)(F)F)[nH]4)c3)ccc21
active: [6] 16500 nM | [2] 18700 nM | [3] 662 nM | [4] 2350 nM | [5] 187 nM

CCc1ccc(C(=O)Nc2cc(CN3CCN(C)CC3)cc(C(F)(F)F)c2)cc1C#Cc1cnc2ccnn2c1
active: [1] 13200 nM | [3] 9350 nM | [4] 9350 nM | [5] 1870 nM

C[C@H]1[C@@H](OC(=O)CCC(=O)O)O[C@@H]2O[C@@]3(C)CC[C@@H]4[C@H](C)CC[C@@H]1[C@@]24OO3
active: [6] 14700 nM | [2] 11800 nM | [4] 5900 nM | [5] 935 nM

Cc1[nH]c(C=C2C(=O)Nc3ccccc32)c(C)c1CCC(=O)O
active: [3] 935 nM | [4] 1180 nM | [5] 590 nM
inactive: [1]

O=C(O)c1ccc(Nc2ncc3c(n2)-c2ccc(Cl)cc2C(c2c(F)cccc2F)=NC3)cc1
active: [4] 4690 nM | [5] 662 nM
inactive: [1]

CC(=O)O[C@@]12CO[C@H]1C[C@H](O)[C@@]1(C)C(=O)[C@H](O)C3=C(C)[C@@H](OC(=O)C(O)[C@@H](NC(=O)OC(C)(C)C)c4ccccc4)C[C@@](O)([C@@H](OC(=O)c4ccccc4)[C@@H]21)C3(C)C (some centres not stated)
active: [6] 0.1 nM | [2] 1 nM | [3] 23500 nM | [5] 1 nM

— PubChem BioAssay (NCATS)
